Test [1] relates to Plasmodium falciparum Sir2 (PF13_0152, Sir2A). Put plainly: Plasmodium falciparum Sir2A binding compounds – biochemical, small-molecule microarray, 635 nm fluorescence, primary screen (AID 1098).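 Further: score merges spot fluorescence intensity with its signal-to-noise ratio.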 The settings on record: fluorescence 635 nm, higher = more signal.
The nature of test [2]: probe aDKK1 binding to arrayed compounds – biochemical, biotinylated probe, 635/667 nm fluorescence, primary screen (AID 1099).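 Further: score merges 667nm spot fluorescence with signal to noise across triplicate slides.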 The settings on record: small-molecule microarray, higher = more signal.
Test [3] can be described thus: probe aCHRDL2 binding to arrayed compounds – biochemical, biotinylated probe, 635/667 nm fluorescence, primary screen (AID 1100). The settings on record: small-molecule microarray, higher = more signal.
Test [4] is described as follows: change in splice reporter luminescence, either direction, cell-based, HEK293, spliceosome inhibition project, primary screen (AID 1101).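 Further: HEK293 cells carrying a splicing-competent luciferase reporter gene; test concentration not given here.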 The note with it: HEK293 splicing luciferase reporter, 24 h, higher = more signal, called active from +8 up or from −8 down.
Test [5] concerns the target Fibroblast growth factor 10 (Homo sapiens) (UniProt O15520). Kind of test: compounds binding fibroblast growth factor 10 – biochemical, small-molecule microarray, 635 nm fluorescence, primary screen (AID 1102). The note with it: FGF10 binding, fluorescence 635 nm, higher = more signal.
Test [6] concerns glycogen synthase kinase-3 (GSK3A per assay name; protocol says GSK3B). Kind of test: compounds binding glycogen synthase kinase-3 – biochemical, small-molecule microarray, 635 nm fluorescence, GSK3A, primary screen (AID 1103). Further: the record names both GSK3A and GSK3B. The settings on record: fluorescence 635 nm, higher = more signal.
The target in test [7] is Epidermal growth factor receptor (Homo sapiens) (UniProt P00533). Kind of test: compounds binding epidermal growth factor receptor – biochemical, small-molecule microarray, 635 nm fluorescence, primary screen (AID 1104).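 Further: score merges 667 nm emission intensity with spot signal to noise over triplicate slides.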 The note with it: EGFR binding, higher = more signal.
Epidermal growth factor receptor (Homo sapiens), sequence (P00533 whole entry, looked up): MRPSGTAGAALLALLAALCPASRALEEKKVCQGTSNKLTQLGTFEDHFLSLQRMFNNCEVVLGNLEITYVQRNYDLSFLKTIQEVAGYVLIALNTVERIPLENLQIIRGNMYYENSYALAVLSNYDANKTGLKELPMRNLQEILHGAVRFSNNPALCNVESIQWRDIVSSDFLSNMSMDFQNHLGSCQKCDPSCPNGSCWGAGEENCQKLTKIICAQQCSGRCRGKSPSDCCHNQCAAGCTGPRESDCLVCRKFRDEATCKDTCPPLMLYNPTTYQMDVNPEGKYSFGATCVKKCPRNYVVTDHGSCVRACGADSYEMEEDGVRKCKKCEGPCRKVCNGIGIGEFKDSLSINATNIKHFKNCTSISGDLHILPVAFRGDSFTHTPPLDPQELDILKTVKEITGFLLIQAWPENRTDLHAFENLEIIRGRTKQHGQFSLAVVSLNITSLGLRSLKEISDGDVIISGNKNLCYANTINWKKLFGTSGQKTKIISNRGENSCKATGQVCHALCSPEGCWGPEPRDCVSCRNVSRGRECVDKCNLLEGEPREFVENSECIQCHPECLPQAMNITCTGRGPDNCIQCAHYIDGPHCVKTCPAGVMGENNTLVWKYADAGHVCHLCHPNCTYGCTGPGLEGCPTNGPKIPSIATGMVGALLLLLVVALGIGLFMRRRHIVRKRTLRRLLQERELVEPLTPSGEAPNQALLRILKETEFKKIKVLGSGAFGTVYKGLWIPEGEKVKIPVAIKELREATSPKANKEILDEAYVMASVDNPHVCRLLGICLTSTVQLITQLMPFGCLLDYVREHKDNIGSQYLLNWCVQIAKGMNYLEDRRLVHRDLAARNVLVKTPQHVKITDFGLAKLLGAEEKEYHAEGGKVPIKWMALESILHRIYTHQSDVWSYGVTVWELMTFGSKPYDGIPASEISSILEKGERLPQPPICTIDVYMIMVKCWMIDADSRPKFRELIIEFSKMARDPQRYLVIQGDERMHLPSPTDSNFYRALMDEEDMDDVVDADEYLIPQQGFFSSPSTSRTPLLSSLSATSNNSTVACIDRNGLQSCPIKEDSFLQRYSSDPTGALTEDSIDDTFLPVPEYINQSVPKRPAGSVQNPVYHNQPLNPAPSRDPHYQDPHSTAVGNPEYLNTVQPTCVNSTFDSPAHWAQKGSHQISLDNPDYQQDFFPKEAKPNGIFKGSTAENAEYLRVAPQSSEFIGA
The target of test [8] is Follistatin-related protein 3 (Homo sapiens) (UniProt O95633). Put plainly: compounds binding follistatin-related protein 3 – biochemical, small-molecule microarray, 635 nm fluorescence, primary screen (AID 1105).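 Further: score merges emission near 667 nm and signal to noise per printed spot across three slides.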 The note with it: FSTL3 binding, higher = more signal.
Follistatin-related protein 3 (Homo sapiens), sequence (O95633 whole entry, looked up): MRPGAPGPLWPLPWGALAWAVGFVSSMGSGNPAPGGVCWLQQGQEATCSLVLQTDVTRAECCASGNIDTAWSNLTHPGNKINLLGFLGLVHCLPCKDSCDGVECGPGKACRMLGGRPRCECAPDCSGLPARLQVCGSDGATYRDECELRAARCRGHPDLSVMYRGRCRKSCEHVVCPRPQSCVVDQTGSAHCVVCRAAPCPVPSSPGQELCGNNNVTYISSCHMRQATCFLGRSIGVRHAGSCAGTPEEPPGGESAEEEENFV
The target in test [9] is Dickkopf-related protein 1 (Homo sapiens) (UniProt O94907). Kind of test: small molecules binding DKK1 protein – biochemical, small-molecule microarray, 635 nm fluorescence scan, primary screen (AID 1106).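 Further: score merges emission near 667 nm with signal to noise over three replicate slides.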 The settings on record: higher = more signal.
Dickkopf-related protein 1 (Homo sapiens), sequence (O94907 whole entry, looked up): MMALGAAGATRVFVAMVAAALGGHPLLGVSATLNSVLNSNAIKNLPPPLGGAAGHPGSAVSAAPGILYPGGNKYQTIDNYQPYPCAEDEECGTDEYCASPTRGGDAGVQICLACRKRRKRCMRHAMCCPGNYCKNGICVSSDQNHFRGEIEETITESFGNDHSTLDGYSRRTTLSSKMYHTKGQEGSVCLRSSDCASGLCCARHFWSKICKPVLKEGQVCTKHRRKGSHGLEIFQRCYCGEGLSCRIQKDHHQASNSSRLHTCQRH
Test [10] deals with Inhibin beta A chain (activin A). Kind of test: small molecules binding activin A – biochemical, small-molecule microarray, 635 nm fluorescence scan, primary screen (AID 1107).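 Further: mouse activin A protein probed at 4.33 µg/mL on printed slides; score merges bound-protein fluorescence near 667 nm with spot signal-to-noise.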 The note with it: INHBA, higher = more signal.
For test [11], the system named is Human papillomavirus type 1a protein E7 (residues 44-93). Put plainly: small molecules binding HPV E7 44-93 – biochemical, small-molecule microarray, residues 44-93, 635 nm fluorescence, primary screen (AID 1108).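 Further: E7 fragment applied at 1 µg/mL in TBST for 1 h at 4 C; score combines spot fluorescence with its signal to noise ratio.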 The note with it: fluorescence 635 nm, higher = more signal.
Test [12] in a line: hepatitis C replication reporter changes, two-sided – Huh7 cells, luciferase reporter, HCV replication inhibitor project, primary screen (AID 1109).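 Further: huh7 hepatoma cells harbouring a luciferase neomycin HCV replicon reporter; luciferase luminescence as measure of HCV replicon replication; test concentration not given here.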 The note with it: Huh7 HCV replicon luciferase reporter, 48 h; higher = more signal. Background: In a reporter assay the amount or activity of a reporter protein is the signal.
In test [13] the target is Left-right determination factor 2 (Homo sapiens) (UniProt O00292). Kind of test: small molecules binding LEFTY2 protein – biochemical, small-molecule microarray, 635 nm fluorescence scan, primary screen (AID 1110). The settings on record: higher = more signal.
Left-right determination factor 2 (Homo sapiens), sequence (O00292 whole entry, looked up): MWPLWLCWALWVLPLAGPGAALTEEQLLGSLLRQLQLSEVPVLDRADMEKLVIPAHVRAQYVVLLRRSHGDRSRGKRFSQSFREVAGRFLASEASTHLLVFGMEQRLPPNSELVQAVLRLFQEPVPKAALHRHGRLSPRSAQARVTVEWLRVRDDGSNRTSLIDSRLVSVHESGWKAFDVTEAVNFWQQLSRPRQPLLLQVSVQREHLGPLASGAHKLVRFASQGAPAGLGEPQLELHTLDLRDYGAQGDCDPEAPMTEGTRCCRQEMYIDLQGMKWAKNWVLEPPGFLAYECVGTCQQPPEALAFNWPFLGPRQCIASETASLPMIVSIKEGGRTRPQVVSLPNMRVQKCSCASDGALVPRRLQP
The target in test [14] is Calmodulin-1 (Homo sapiens) (UniProt P0DP23). Kind of test: small molecules binding calmodulin-1 with EGTA – biochemical, small-molecule microarray, Cy5-labelled CALM1, profiling panel (AID 1111).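 Further: labelled calmodulin applied in Tris saline Tween buffer holding calcium plus EGTA and DTT.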 The note with it: Cy5-CALM1 binding fluorescence, higher = more signal.
Test [15] has the same target. Kind of test: small molecules binding Ca-loaded calmodulin-1 – biochemical, small-molecule microarray, Cy5-labelled CALM1, plus calcium, artefact control for SMM control-protein annotation, profiling panel (AID 1112).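 Further: score merges spot fluorescence with signal to noise from triplicate slides.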 The settings on record: Cy5-CALM1 binding fluorescence, higher = more signal.
A short description of test [16]: probe aWnt5a binding to arrayed compounds – biochemical, biotinylated probe, 635/667 nm fluorescence, primary screen (AID 1113).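 Further: score merges 667 nm fluorescence intensity with signal-to-noise per printed feature.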 The note with it: small-molecule microarray, higher = more signal.
A short description of test [17]: probe aShh binding to arrayed compounds – biochemical, biotinylated probe, 635/667 nm fluorescence, primary screen (AID 1114).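 Further: probe is biotin-labelled aShh protein from a stem cell growth factor screen; measures binding of labelled protein to compounds printed on the slide; score merges feature fluorescence at 667 nm with signal-to-noise.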 The settings on record: small-molecule microarray, higher = more signal.
Test [18] in a line: probe aNog binding to arrayed compounds – biochemical, biotinylated probe, 635/667 nm fluorescence, primary screen (AID 1115).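 Further: probe is biotinylated aNog protein used at 0.15 µg/mL for 1 h at 4 C; z-score combines 667 nm fluorescence of each spot with its signal to noise.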 The settings on record: small-molecule microarray, higher = more signal.
For test [19], the target named is Torsin-1A-interacting protein 1 (Homo sapiens) (UniProt Q5JTV8). Put plainly: compound microarray binding of lysate hLAP1 – cell lysate, small-molecule microarray, COS7 lysate, 635/667 nm fluorescence, primary screen (AID 1116). The settings on record: 635 nm fluorescence, higher = more signal.
Torsin-1A-interacting protein 1 (Homo sapiens), sequence (Q5JTV8 whole entry, looked up): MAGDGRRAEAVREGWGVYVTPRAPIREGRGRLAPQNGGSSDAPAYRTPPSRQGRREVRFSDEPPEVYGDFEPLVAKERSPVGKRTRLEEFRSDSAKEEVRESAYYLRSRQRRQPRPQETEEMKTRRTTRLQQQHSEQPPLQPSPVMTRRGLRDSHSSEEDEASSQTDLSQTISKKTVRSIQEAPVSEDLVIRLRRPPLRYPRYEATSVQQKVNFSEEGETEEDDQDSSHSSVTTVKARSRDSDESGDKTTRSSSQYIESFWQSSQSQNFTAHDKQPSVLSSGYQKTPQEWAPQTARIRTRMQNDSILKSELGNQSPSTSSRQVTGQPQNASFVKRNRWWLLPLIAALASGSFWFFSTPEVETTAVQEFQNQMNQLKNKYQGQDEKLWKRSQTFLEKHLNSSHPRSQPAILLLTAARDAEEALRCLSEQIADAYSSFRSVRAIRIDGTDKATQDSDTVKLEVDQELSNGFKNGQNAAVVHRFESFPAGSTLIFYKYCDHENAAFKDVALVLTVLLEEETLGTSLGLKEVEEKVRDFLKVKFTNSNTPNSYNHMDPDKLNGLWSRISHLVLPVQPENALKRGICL
Test [20] concerns the target Alpha-bungarotoxin (Bungarus multicinctus) (UniProt P60615). Kind of test: compounds binding labelled alpha-BTX control protein – biochemical, small-molecule microarray, Alexa647 label, 635/667 nm fluorescence, artefact control for SMM control protein annotation, profiling panel (AID 1117). The settings on record: alpha-BTX-A647 binding fluorescence, higher = more signal.

The source made the active and inactive calls.

Fibroblast growth factor 10 (Homo sapiens), sequence (O15520 whole entry, looked up): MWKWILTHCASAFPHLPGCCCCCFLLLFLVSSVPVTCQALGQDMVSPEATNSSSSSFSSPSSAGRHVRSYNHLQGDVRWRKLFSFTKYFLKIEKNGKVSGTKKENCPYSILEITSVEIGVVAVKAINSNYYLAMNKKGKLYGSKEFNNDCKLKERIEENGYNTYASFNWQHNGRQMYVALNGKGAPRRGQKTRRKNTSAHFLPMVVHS
Alpha-bungarotoxin (Bungarus multicinctus), sequence (P60615 whole entry, looked up): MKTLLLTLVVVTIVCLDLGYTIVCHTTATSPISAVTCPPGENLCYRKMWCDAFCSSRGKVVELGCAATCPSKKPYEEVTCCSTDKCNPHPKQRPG

Regarding `CC1CC/C=C\[C@H]2OC34C=CCN(C(C)(C)C)C(=O)[C@H]3N(CCCCCCO)C(=O)[C@@H]4C2C(=O)O1` (stereo not given in full), the composite z-score in test [1] was 2.05; in test [2], -0.0908; in test [3], 0.416; in test [5] it was 0.0444; in test [6], -0.615; in test [7], -0.777. In addition, the composite z-score in test [8] was -0.568; in [9], -0.957; in test [10] it was 1.13; in [11], -0.0409; in test [13], -1.06; in test [14], -0.0234. For the same compound, the composite z-score was 0.725 in test [15]; -0.154 in [16]; -0.0553 in test [17]; 0.0511 in test [18]; 0.656 in test [19]; -1.06 in test [20]. In addition, the z-score in test [4] was -0.0517 (inactive); in [12] it was -0.549.
For `COCCOC(=O)N1C(=O)[C@@]2(c3ccccc31)[C@H](c1ccccc1OCCO)N1[C@H](c3ccccc3)[C@H](c3ccccc3)OC(=O)[C@H]1[C@@H]2C(=O)Nc1nc2ccccc2s1`, the composite z-score in test [1] amounted to 1.4; in test [2] it was 0.262; in [3], 0.245; in test [5] it was 1.1; in test [6] it was 1.32; in [7], 0.661. The composite z-score was determined as 1.34 in test [8]; 0.476 in test [9]; 0.0911 in test [10]; 0.484 in [11]; 0.531 in [13]; 1.24 in test [14]. Also, the composite z-score in test [15] was 0.375; in [16], 0.0095; in test [17], -0.188; in [18], 0.326; in test [19] it was 0.988; in [20], 1.74. The z-score in [4] was -0.968 (inactive); in test [12], -2.52.
Regarding `COC(=O)[C@@]1(Cc2ccc(OC)cc2)[C@H]2c3cc(C(=O)N4CCCC4)n(Cc4ccsc4Br)c3C[C@H]2CN1C(=O)c1ccccc1`, the composite z-score in test [1] is 0.824; in test [2] it was 0.597; in [3], 1.08; in [5], -0.125; in [6], 0.386; in test [7], -0.248. In addition, the composite z-score in [8] was -0.246; in test [9], -0.752; in test [10] it was 0.741; in test [11] it was 1.27; in test [13], -0.857; in test [14], 1.1. In addition, the composite z-score was 0.696 in [15]; -0.0944 in test [16]; -0.237 in test [17]; 1.48 in test [18]; 0.254 in test [19]; 0.218 in test [20]. For the same compound, the z-score is 2.42 (inactive) in [4] and -3.66 in test [12].
In the case of `O=C1NC(=O)C2C1C=CC(C(O)Cc1ccccc1)N2Nc1ccc(Cl)cc1Cl` (stereo not given), the composite z-score in test [1] was 1.2; in test [2], 0.931; in [3] it was 1.09; in test [5], 0.175; in test [6], -0.0984; in test [7] it was -0.854. Moreover, the composite z-score is 0.236 in [8]; -1.18 in test [9]; 1.07 in test [10]; -1.97 in test [11]; -1.29 in test [13]; 1.73 in test [14]. The composite z-score in test [15] is 0.634; in test [16], -0.0825; in [17], 0.171; in [18] it was 0.155; in [19], 0.588; in test [20], 1.57. Besides, the z-score is 1.8 (inactive) in test [4] and 0.458 in [12].
As to `COC(=O)c1c(CC[C@@H](CO)NC(=O)N2CCC[C@H]2Cn2cc(-c3ccccn3)nn2)oc(C(C)=O)c1C(=O)OC`, the composite z-score in [1] was 1.23; in [2] it was -0.238; in test [3], -0.337; in [5], 0.0437; in test [6] it was 0.209; in test [7], 0.0417. The composite z-score was -0.144 in test [8]; -0.17 in test [9]; 0.113 in test [10]; 0.0413 in test [11]; -0.219 in [13]; -0.209 in test [14]. The composite z-score was -0.747 in [15]; -0.152 in [16]; -0.0474 in test [17]; -0.0418 in test [18]; -0.219 in [19]; -0.0614 in test [20]. The z-score in test [4] is -1.25 (inactive); in test [12] it was -1.03.

For the origin of these results see PubChem BioAssay.
